# Compound activity: PubChem BioAssay, National Center for Advancing Translational Sciences (NCATS)
# KB-3-1 cytotox: qHTS assay for MDR1-selective chemotherapeutics: Primary screen using the parental adenocarcinoma cell KB-3-1 | Potency, µM (top dose mostly 46.1 µM), usual class: cytotoxic | 1.4% of 400,000 active | KB-3-1 viability, CellTiter-Glo ATP luminescence, 72 h; note: nearly all actives have a fitted effect of over 60% in size
#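 Using CellTiter-Glo luminescence, growth of non-resistant KB-3-1 adenocarcinoma cells is assessed 72 h after pin-tool compound addition at 37 °C. Normalized responses across the concentration series yield fitted curves.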
# KB-V1 cytotox: qHTS assay for MDR1-selective chemotherapeutics: Primary screen using the drug-selected MDR subline cells KB-V1 | 3.4% of 400,000 active | Potency, µM (series often up to 46.1 µM), actives largely listed as cytotoxic | KB-V1 MDR cells viability, CellTiter-Glo, 72 h | AID 1347076, 2019; note: nearly all actives have a fitted effect of over 60% in size
#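 Readout: CellTiter-Glo luminescence, 10 min after addition. Cells: KB-V1 MDR subline, 72 h at 37 degrees C with compound. Analysis: corrected, normalized data fitted to concentration-effect curves.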
# HT1080-NT tox: qHTS for induction of synthetic lethality in tumor cells producing 2HG: qHTS for the HT-1080-NT fibrosarcoma cell line. HT-1080-NT fibrosarcoma viability, CellTiter-Glo ATP luminescence, 48 h. Potency, µM (titrated, usually from 46.1 µM), most hits filed as cytotoxic. 1.6% of 360,000 active;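 note: NT is the 2HG producing partner of a matched IDH1 knockdown line; nearly all actives have a fitted effect of over 55% in size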
#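 Viability of the 2HG-overproducing fibrosarcoma line after 48 hours of compound exposure at 37 degrees C was determined by luminescence with CellTiter-Glo, and concentration-effect curves were then fitted and categorized.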
# TGFb SMAD3 inh: qHTS for Inhibitors of TGF-b; HepG2 CAGA-GFP TGF-b/SMAD3 reporter, GFP fluorescence, 18 h; TGF-beta stimulated, 500 pg/mL final; Potency, µM (top dose mostly 46.1 µM), usual class: inhibitors; 1.2% of 410,000 active; AID 588855, 2011; note: nearly all actives have a fitted effect of over 65% in size
#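 HEPG2 CAGA-GFP reporter cells (1000/well, DMEM with 1% FBS) received compounds, then recombinant TGF-beta at 500 pg/mL final for 18 hours at 37 degrees C. Per-cell GFP summed per well was normalised to unstimulated and stimulated DMSO controls before curve fitting.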
# HepG2 viability: qHTS for Inhibitors of TGF-b: Cytotox Counterscreen | 0.76% of 410,000 active | HepG2 CAGA-GFP viability, ATP luminescence, 18 h | Potency, µM (top dose mostly 46.1 µM), actives largely listed as cytotoxic
#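 HepG2 CAGA-GFP cells (1000/well, DMEM with 1% FBS) received compound, then TGF-beta at 500 pg/mL final, and were incubated 18 hours at 37 degrees C. Viability was read by CellTiter-Glo luminescence. Media-only wells were set as complete cell-killing and DMSO as no toxicity.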
# HT1080 IDH1KD tx: qHTS for induction of synthetic lethality in tumor cells producing 2HG: qHTS for the HT-1080-IDH1KD cell line. HT-1080 IDH1 knockdown viability, ATP luminescence, 48 h. Potency, µM (highest dose often 46.1 µM), usual class: cytotoxic. 2% of 360,000 active. AID 686971, 2013
#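 In this qHTS, HT-1080 cells depleted of IDH1 are exposed for 48 h at 37 °C to compound titrations. Toxicity is scored from CellTiter-Glo luminescence, with DMSO as full viability and medium alone as none.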
# Hits are given with their value; - = inactive; ? = inconclusive; . = no result shown; [ ] = dose if it differs, or a comment. The list is not random: actives were taken first. Their share in the collection is about 6.6%. Calls come from the whole dose curve; as a rule, active = well fitted curve in the direction sought with a large enough effect; inconclusive = small, poorly fitted or top-dose-only effect, or another doubt; inactive = no such curve, though single readings can be large; an effect the other way counts as inactive or inconclusive.
SMILES,KB-3-1 cytotox,KB-V1 cytotox,HT1080-NT tox,TGFb SMAD3 inh,HepG2 viability,HT1080 IDH1KD tx
CN1CCN(c2oc(-c3ccc(COc4ccccc4)o3)nc2C#N)CC1,-,-,.,-,-,.
COc1ccc(NC(=O)Nc2cccc3c2O[C@H](CN(C)C(=O)NC2CCCCC2)[C@@H](C)CN([C@H](C)CO)C3=O)cc1,-,-,-,?,-,-
O=C(C1CCCN(Cc2ccc(Cl)cc2)C1)N1CCCCC1 (stereo unspecified),-,-,-,-,-,-
O=C1CC(c2c(F)cccc2Cl)c2c(c3ccccc3oc2=O)O1 (stereo unspecified),-,-,.,-,-,.
C[C@@H]1C[C@H](Nc2ccccc2)c2ccccc2N1C(=O)c1cccnc1,?,?,-,-,-,-
COc1ccc(Oc2cc(NC(=O)c3nn(C)cc3[N+](=O)[O-])cc([N+](=O)[O-])c2)cc1,20.6µM,?,18.4µM,10µM,17.8µM,5.17µM
COc1ccc(C2=CC(c3ccc4c(c3)OCO4)c3c(c4ccccc4oc3=O)O2)cc1OC (stereo unspecified),2.91µM,2.59µM,?,?,-,?
COc1cccc(C(c2nnnn2C2CCCCC2)N2CCC3(CC2)C(=O)NCN3c2ccccc2)c1OC (stereo unspecified),?,?,?,22µM,-,?
Cc1cc([N+](=O)[O-])c(Cl)cc1NC(=O)C(C)C,-,-,-,?,-,-
CCOP(=O)(c1ccccc1)c1nc(-c2ccc(F)cc2)oc1N1CCCCC1 (stereo unspecified),-,-,?,-,-,?
O=C(NC1C=CS(=O)(=O)C1)c1sc2ccccc2c1Cl (stereo unspecified),-,?,15.8µM,-,-,11.2µM
O=C(Oc1ccc2ccc(OC(=O)N3CCCCCC3)cc2c1)N1CCCCCC1,-,-,-,?,-,-
CC1CCN(CCc2nc3ccccc3[nH]2)CC1,-,-,-,-,-,-
COc1cc2c(cc1OC)-c1c(OC)c(OC)cc3c1[C@H](C2)N(C)CC3,?,13µM,-,-,-,-
Cc1ccc(S(=O)(=O)c2nc(-c3ccccc3Cl)oc2N(C)C2CCN(C)CC2)cc1,-,-,?,?,11.2µM,?
COc1ccc(-n2nnnc2C(c2cc3ccccc3o2)N2CCC(n3c(=O)[nH]c4ccccc43)CC2)cc1 (stereo unspecified),?,?,?,?,-,?
Cc1ccc2c(c1)[C@@H]1CN(C)CC[C@@H]1N2C(=O)Nc1cccc(C(F)(F)F)c1,-,?,13µM,?,-,?
COc1cc(-c2nc3ccc(Cl)cn3c2Nc2ccc3c(c2)OCCO3)ccc1O,-,-,.,?,-,.
CCCNC1=C(C)C(=O)C2=C(C1=O)C(COC(N)=O)[C@]1(OC)C3NC3CN21 (stereo partly specified),18.4µM,-,-,-,-,-
CN1CCN(Cc2ccccc2Sc2ccccc2)CC1,-,20.6µM,-,-,-,-
Oc1ccc(C2NCc3ccccc3-n3cccc32)cc1Cl (stereo unspecified),-,-,-,-,-,-
CCn1cc2nc(SCc3c(F)cccc3Cl)n(CCc3ccccc3)c(=O)c2n1,-,-,.,?,-,.
CCOc1cc2c(cc1OCC)-n1cccc1C(c1ccc(OC)c(OC)c1)NC2 (stereo unspecified),-,-,-,?,-,-
CC1(C)C[C@H]2C=C(C=O)[C@]3(C=O)C[C@]3(C)[C@H]2C1,?,-,16µM,?,10µM,12µM
[Hg+][c]1ccccc1,?,?,.,0.32µM,0.56µM,.
SMILES,KB-3-1 cytotox,KB-V1 cytotox,HT1080-NT tox,TGFb SMAD3 inh,HepG2 viability,HT1080 IDH1KD tx
CN[C@@H](C)[C@H](O)c1ccccc1,?,?,.,-,-,.
CCOC(=O)C(O)(c1ccc(N(CC)S(=O)(=O)c2ccc(C)cc2)cc1)C(F)(F)F (stereo unspecified),-,18.4µM,-,-,-,-
CC(O)(CS(=O)(=O)c1ccccc1)C(=O)Nc1cccc(C(F)(F)F)c1 (stereo unspecified),-,20.6µM,-,-,-,-
COC(=O)C12CCc3c(ccc4cc(OC)ccc34)C1=CC(=O)C2 (stereo unspecified),?,20.6µM,-,-,-,-
COc1ccc(C2NCc3ccc4c(c3-n3cccc32)OCO4)cc1O (stereo unspecified),1.3µM,?,?,?,-,1.84µM
Cc1cccc(N2CCN(C(=O)C34CC5CC(CC(C5)C3)C4)CC2)c1C,-,-,-,-,-,-
O=C(COc1cccc(C(F)(F)F)c1)Nc1ccc(S(=O)(=O)N2CCCC2)cc1,-,-,-[9.24 µM],-,-,?
O=C1NCN(c2ccccc2)C12CCN(C(c1cc3ccccc3o1)c1nnnn1C1CCCC1)CC2 (stereo unspecified),?,?,?,?,-,?
CCN(CC)C(=O)c1ccc(NC(=O)CCn2nc(-c3ccc(Cl)cc3)c3ccccc3c2=O)cc1,-,-,.,?,-,.
C=CCN1C(=O)NC(=O)/C(=C/c2ccc(OC)c(CSc3ccccn3)c2)C1=O,-,-,-,-,-,-
Cc1cccc(NC(=O)Oc2ccc(Cl)c3cccnc23)c1,?,-,-,?,2.8µM,-
CCOC(=O)c1ccccc1NC(=O)N(Cc1ccc(CC)cc1)Cc1cn[nH]c1-c1ccc(OC)cc1,-,?,.,?,-,.
CN(C(=O)Oc1ccc(Cl)c2cccnc12)c1ccccc1,-,18µM,-,-,-,-
C=CCN1C(=O)NC(=O)/C(=C/C=C/c2ccccc2)C1=O,-,-,?,?,-,20.6µM
COc1ccc(C2CC(=O)Oc3c2c(=O)oc2ccccc32)c(OC)c1OC (stereo unspecified),?,-,.,-,-,.
CSCCC(c1nnnn1Cc1ccccc1)N1CCC2(CC1)C(=O)NCN2c1ccccc1 (stereo unspecified),-,15µM,?,?,-,-
O=C(c1ccccc1F)N1CCN(Cc2nc3sc4c(c3c(=O)[nH]2)CCCC4)CC1,-,?,-,?,-,-
CCOC(=O)C(C(=O)OCC)C(Nc1ccc(Br)cc1)c1ccccc1 (stereo unspecified),?,-,?,?,11µM,13µM
COc1cc(C(c2c(O)c3ccccc3oc2=O)c2c(C)n(C)n(-c3ccccc3)c2=O)ccc1OCC(=O)O (stereo unspecified),-,-,.,-,-,.
COc1cc2c(cc1O)CC1c3c(cc(O)c(OC)c3-2)CCN1C (stereo unspecified),-,-,-,-,-,-
CCN(CC)C(=O)c1ccc(NC(=O)c2cccc(C(F)(F)F)c2)cc1,-,-,-,-,-,-
CC[C@H](C)[C@@H]1NC(=O)CNC(=O)c2csc(n2)[C@H](C(C)(C)O)OC(=O)C(C)(C)[C@H](CCCC(C)(Cl)Cl)OC(=O)c2csc1n2,0.46µM,13µM,2.1µM,?,-,0.073µM
